Assay results published in the supplement of paper PMC9399229.
Structures can show the parent of a compound that is named as a salt. In all, about 1,900 compounds were measured (“relative cell viability (CellTiter-Glo), compound plus cabozantinib, relative to the cabozantinib arm (arm median 1.05; reference not stated)”: median about 1.1, lowest 2% from about 0.15 on). The entries come from a sample that favours the lowest values as a whole.

System: Hep3B
Assay: relative cell viability (CellTiter-Glo), compound plus cabozantinib, relative to the cabozantinib arm (arm median 1.05; reference not stated) (fraction); higher = more viable cells (less growth inhibition)
Conditions: cabozantinib 2 µM; 4 days

Compound | relative cell viability
O=C1c2c(O)ccc(O)c2C(=O)c2c(NCCNCCO)ccc(NCCNCCO)c21 [Mitoxantrone HCl] | 0.0809
COc1cc([C@@H]2c3cc4c(cc3[C@@H](O[C@@H]3O[C@@H]5CO[C@@H](C)O[C@H]5[C@H](O)[C@H]3O)[C@H]3COC(=O)[C@H]23)OCO4)cc(OC)c1O [Etoposide] | 0.923
COc1cc([C@@H]2c3cc4c(cc3[C@@H](O[C@@H]3O[C@@H]5CO[C@@H](c6cccs6)O[C@H]5[C@H](O)[C@H]3O)[C@H]3COC(=O)[C@H]23)OCO4)cc(OC)c1O [Teniposide] | 0.104
O=C(O)CC1CC(c2ccccc2)=NO1 (centres undefined) | 1.1
CC(C(O)c1ccc(O)cc1)N1CCC(Cc2ccccc2)CC1 (centres undefined) [Ifenprodil Tartrate] | 1.13
CS(=O)(=O)CCNCc1ccc(-c2ccc3ncnc(Nc4ccc(OCc5cccc(F)c5)c(Cl)c4)c3c2)o1 | 1.03
CS(=O)(=O)CCNCc1ccc(-c2ccc3ncnc(Nc4ccc(OCc5cccc(F)c5)c(Cl)c4)c3c2)o1 [Lapatinib] | 0.971
COC(=O)c1ccc2c(c1)NC(=O)/C2=C(\Nc1ccc(N(C)C(=O)CN2CCN(C)CC2)cc1)c1ccccc1 [Nintedanib (BIBF 1120)] | 0.806
CN(C)Cc1cccc(N/C(=C2\C(=O)Nc3cc(C(N)=O)ccc32)c2ccccc2)c1 | 0.924
CCS(=O)(=O)Nc1ccc2c(c1)/C(=C(/Nc1ccc(CN3CCCCC3)cc1)c1ccccc1)C(=O)N2 [Hesperadin] | 0.123
O=C1NCC2(CCN(CCc3ccccc3)CC2)O1 [Fenspiride HCl] | 1.16
CCCCN(Cc1ccc(C(=O)NO)cc1)C(=O)Nc1ccccc1 [Nexturastat A] | 0.953
CC(C)[C@H](C(=O)Nc1ccc(C(=O)NO)cc1)c1ccccc1 | 0.142
CC(=O)Nc1ccc(C(=O)Nc2ccccc2N)cc1 [CI994 (Tacedinaline)] | 1.14
CC(C(=O)O)c1ccc2c(c1)Cc1cccnc1O2 (centres undefined) [Pranoprofen] | 1
CNC(=O)c1ccccc1Nc1nc(Nc2ccc(N3CCOCC3)cc2OC)ncc1Cl | 0.155
CCOc1cc(N2CCC(O)CC2)ccc1Nc1ncc2c(n1)N(C)c1ccccc1C(=O)N2C | 1.09

Compound | relative cell viability
COc1cc(N2CCC(N)CC2)ccc1Nc1ncc(Cl)c(-c2c[nH]c3ccccc23)n1 | 0.119
CC/C(=C(/CC)c1ccc(O)cc1)c1ccc(O)cc1 [Diethylstilbestrol] | 1.21
CCCCNc1ncc(C(=O)NCc2ccc(-n3ccnc3)cc2)c(NC2CCC(O)CC2)n1 (centres undefined) | 0.996
Cc1cc(C#N)cc(C)c1Oc1nc(Nc2ccc(C#N)cc2)nc(N)c1Br [Etravirine (TMC125)] | 1.23
COc1cc(-c2cc(-c3ccc(N4CCNCC4)cc3)cnc2C)cc(OC)c1OC | 1.01
c1cc(-c2cnn3cc(-c4ccc(N5CCNCC5)cc4)cnc23)c2cccnc2c1 | 0.148
COc1ccc(-c2cnc3c(-c4cccc5ncccc45)cnn3c2)cc1 | 1.08
CS(=O)(=O)N1CCc2c(-c3cnc(N)nc3)nc(N3CCOCC3)nc21 | 0.228
CNC(=O)c1ccccc1Nc1cc(Nc2ccc(N3CCOCC3)cc2OC)ncc1C(F)(F)F | 1.05
CCCCCCCCCCCC[N+](C)(C)CCOc1ccccc1 [Domiphen Bromide] | 1.02
Cc1[nH]c2ccccc2c1CCNC(=O)c1cccs1 | 1.18
Cc1[nH]c2ccccc2c1CCNCc1ccc(/C=C/C(=O)NO)cc1 [Panobinostat (LBH589)] | 0.108
Cc1ccc([N+](=O)[O-])cc1S(=O)(=O)N(C)/N=C/c1cnc2ccc(Br)cn12 | 0.113
CCN(CC)C(=S)SSC(=S)N(CC)CC [Disulfiram] | 0.0898
Oc1ncnc2[nH]ncc12 [Allopurinol] | 0.992
CC(C)[C@H]1CC[C@H](C(=O)N[C@H](Cc2ccccc2)C(=O)O)CC1 [Nateglinide] | 1.13
CC(C)(C)c1nc(-c2cccc(NS(=O)(=O)c3c(F)cccc3F)c2F)c(-c2ccnc(N)n2)s1 | 0.993
